Paper PMC12136788
Where a chain is given by its changes, count along the chain named. In all, about 5,800 sequences were measured (“enrichment r”: median about 0.68, highest 2% from about 11 on). Many of the other results were omitted from the sample, so the highest values are more common in it than they were.

T1: UNK ZnF1-6 (called full-length) (human, UniProt Q9C0B0 30-357)
T1 sequence: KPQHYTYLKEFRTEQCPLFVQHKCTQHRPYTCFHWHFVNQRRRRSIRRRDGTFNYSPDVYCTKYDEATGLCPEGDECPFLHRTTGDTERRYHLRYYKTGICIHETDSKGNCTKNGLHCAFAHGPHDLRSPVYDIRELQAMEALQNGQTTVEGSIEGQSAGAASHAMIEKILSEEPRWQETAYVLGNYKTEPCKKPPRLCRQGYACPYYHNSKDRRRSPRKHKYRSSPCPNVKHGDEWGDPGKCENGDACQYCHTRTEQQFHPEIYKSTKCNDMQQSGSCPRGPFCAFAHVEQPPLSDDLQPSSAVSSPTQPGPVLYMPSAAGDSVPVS

B1: ENSG00000198589:be:win_7401|CDS|ENSG00000198589|bound_else_gene|NA|bound_elsewhere_windowed (ssRNA)
RNA: GGGAGUUCUACAGUCCGACGAUCUUCUCAACUACUCAUAGAGCCCCAUCCUCCCAGAGGUUCUGCCAUGCAAGUGAGUCCAUUGAUGUUCACAGACAAAGCCCAGCAGGAUGUUAUCAUGGUCCUCAAGUUUCCCUCCAACUCCAACAGAGGAUUGAGCAUCA
B2: chr5:128187618:128187661:+|3pUTR|ENSG00000064651|msi1_unk|total|mutant (ssRNA)
RNA: GGGAGUUCUACAGUCCGACGAUCUCCUUUAUAAGUCAUUAAAAUAAUGUUUCAUCAAAUGGUUAAAUGGACCACUGGUUUCUCCGAGAAAUGUUUUCCGGCUUAAUUCAUUCAAUUGUCAAGUACACUCCGUCUUAAUACACUCAACAGAGGAUUGAGCAUCA
B3: chr1:159061598:159062691:-|three_prime_utr|ENSG00000163568|control|control|control (ssRNA)
RNA: GGGAGUUCUACAGUCCGACGAUCUCAAUCAGAUUGUAAGUUACCUGAAAGCUGCAGUUCACAGGCUCCUCUCUCCACCAAAUUAGGAUAGAAUAAUUGCUGGAUAAACAAAUUCAGAAUAUCAACAGAUGAUCACAAUAAACACAACAGAGGAUUGAGCAUCA
B4: chr10:95606323:95606429:-|3pUTR|ENSG00000059573|unk|total|mutant (ssRNA)
RNA: GGGAGUUCUACAGUCCGACGAUCCCAUGGCUGCUUUGUGUCACCUCAGUGACUUACAGUCCCCCUUGGCAUUCCGUUGGUACCCGAGCCAGUCAUCCUUAACAAAUCUUUUCACAUUUUAUUUCUUUCACAUGCCGUCAUCUUCAACAGAGGAUUGAGCAUCA
B5: chr10:95606323:95606429:-|3pUTR|ENSG00000059573|unk|FALSE|bound_elsewhere (ssRNA)
RNA: B4 RNA with C73U, C74A, C83U, C84A, C134U, C135A
B6: chrX:107070192:107070425:-|CDS|ENSG00000089682|control|control|control (ssRNA)
RNA: GGGAGUUCUACAGUCCGACGAUCCGUUCUAGGAGCCAAAUGGCAGAAAAGGACUGGGAGGACCUCAACAUUUAGUAUUCUCUUAGUUUCCUUGCUUUCAGAAACAGUGUUCACAUCUUCAGCCAUGUAUGGCAUUCCCCAUCUCAACAGAGGAUUGAGCAUCA
B7: chr14:106116634:106116941:-|CDS|ENSG00000211941|control|control|control (ssRNA)
RNA: GGGAGUUCUACAGUCCGACGAUCUGGAUCCGCCAGGCUCCAGGGAAGGGGCUGGAGUGGGUUUCAUACAUUAGUAGUAGUAGUAGUUACACAAACUACGCAGACUCUGUGAAGGGCCGAUUCACCAUCUCCAGAGACAACGCCCAACAGAGGAUUGAGCAUCA
B8: ENSG00000070961:be:win_4601|3pUTR|ENSG00000070961|bound_else_gene|NA|bound_elsewhere_windowed (ssRNA)
RNA: GGGAGUUCUACAGUCCGACGAUCUCAGACUAUCAAACUACAAGAGAACCUUAGUCUUUUUUGUUUUUGUCUAAACAUGUUAGUUUAGUGAUGUCUUGGUGAACUGUGAGUGAACUGUAUUGAUUUUUCUAAUCUUUAGAGACCCAACAGAGGAUUGAGCAUCA
B9: ENSG00000157823:stop:overlap|stop_codon|ENSG00000157823|stop_codon|NA|stop_codon (ssRNA)
RNA: GGGAGUUCUACAGUCCGACGAUCUCCGCUUCUACCAGCGUUUCAAGAAAUUCAACAGCAGAUUGUUCGAGAGACUUUCCAUCUAGUCCUCAAGCGGGAUGACAACAUCUGUAACUUCUUGGAGGGUGGAAGUUUGAUUGGUGGCAACAGAGGAUUGAGCAUCA
B10: chr13:42321371:42321394:+|3pUTR|ENSG00000023516|msi1_unk|FALSE|overlapping (ssRNA)
RNA: GGGAGUUCUACAGUCCGACGAUCUUCUGUUUAUGGUGUAAUCAUUCUGAGGUGAGGCUUUUCUUAUUUCCUUUGCAUUUUGCUAGAGCUGUGCUGAGUUCAGCAUUUGCUUAUUUAACCACUACAUAAUGACAGACCAGUUAUCAACAGAGGAUUGAGCAUCA
B11: chr7:7573188:7573293:+|CDS|ENSG00000164654|unk|total|mutant (ssRNA)
RNA: GGGAGUUCUACAGUCCGACGAUCCCAUAUUUCCACGAUCGUGUUGCUUCCUUCUAUGAAGGUCAGGUUGCAAUAUGGGAUCUCCGAAAAUUUGAGAAGCCAGUUUUGACAUUGACUGAGCAACCAAAACCCUUAACAAAAGUACAACAGAGGAUUGAGCAUCA
B12: chr1:68475836:68475940:-|3pUTR|ENSG00000024526|unk|FALSE|unique (ssRNA)
RNA: GGGAGUUCUACAGUCCGACGAUCAUGCCCAGGGCCUAACUUACACUAAUUAAAUCUGAAUUUUGGGGAUGUUGUAUAGGGAUUAGUAUUUUUUUUAAUCUAGGUGAUUCCAAUAUUCAGCCAACUGUGAGAAUCAAUGGCCUACAACAGAGGAUUGAGCAUCA
B13: chrX:135156539:135157311:-|three_prime_utr|ENSG00000169551|control|control|control (ssRNA)
RNA: GGGAGUUCUACAGUCCGACGAUCUUUAUUCUGUUUAUCUUUCCUUUUAUGAGCAGUAAAGGGGCUGGUUUAACUUAAAAGGUUAGCUUAGUAAGCCUAAAUAGUAUUUUAUAUAUGACUUUUCUGGCAAAUCUAAUUGAGACACAACAGAGGAUUGAGCAUCA
B14: chr1:68475836:68475940:-|3pUTR|ENSG00000024526|unk|total|mutant (ssRNA)
RNA: B12 RNA with U76C, A77C, U83C, A84C, U100C, A101C
B15: chr15:67202635:67202736:-|3pUTR|ENSG00000103591|msi1|FALSE|unique (ssRNA)
RNA: GGGAGUUCUACAGUCCGACGAUCUGCCAAAAUUGCCCUUAUCAUGUUGGCUGCCUGACUUGUUUAUAGGGUCCCCUUAAUUUUAGUUUUUAGUAGGAGGUUAAGGAGAAAUCUUUUUUUUCCUCAGUAUAUUGUAAGAGAGUGCAACAGAGGAUUGAGCAUCA
B16: chr7:157269180:157269282:+|3pUTR|ENSG00000009335|unk|FALSE|unique (ssRNA)
RNA: GGGAGUUCUACAGUCCGACGAUCAUUUUAGGUUGUUUUAUGUUGAAUGUUCUAUAUCUUAUUAGUUAAUUUGUAUAUUUUAUUAGUAUUUUGGAAAUAGCAUAUCUGAGACUGAAGAGAAAUUGACAAUUCACUUAUUUGUGGCAACAGAGGAUUGAGCAUCA
B17: chr19:34469546:34469571:+|3pUTR|ENSG00000126261|msi1_unk|FALSE|overlapping (ssRNA)
RNA: GGGAGUUCUACAGUCCGACGAUCGUUGCCUUUUUAAUGUAAAUACCCGUAGGUAUCAUUAAUAGUUUCAAAAUAUUGUGGUUUAGUAAAGUUGAUACCUGGUUAUAAAUAUUAUGCCUUUAUUUUUGGCUAGAAGAAGAAUUACAACAGAGGAUUGAGCAUCA
B18: chr17:29548703:29548809:+|3pUTR|ENSG00000160551|unk|FALSE|bound_elsewhere (ssRNA)
RNA: GGGAGUUCUACAGUCCGACGAUCAGCACUUGUGAGUGAAAAAUCAUGUAAUUAUCUGUAAAUAUGUAGCUAACAAAUUGACCUAGUUUCUGUAUUUUUUUGUUUUUGUACUAAAGUUUAUAGGUCUGUGCCAGCUAGAGAGAACAACAGAGGAUUGAGCAUCA
B19: chr8:23844609:23844711:-|3pUTR|ENSG00000159167|msi1|FALSE|unique (ssRNA)
RNA: GGGAGUUCUACAGUCCGACGAUCUUUAGGGGUGUUGACACACCAGUUUUGAGUGUACUGUGCCUGGUUUGAUUUUUUUAAAGUAGUUCCUAUUUUCUAUCCCCCUUAAAGAAAAUUGCAUGAAACUAGGCUUCUGUAAUCAAUCAACAGAGGAUUGAGCAUCA
B20: chr2:65312585:65312700:-|3pUTR|ENSG00000198369|unk|FALSE|unique (ssRNA)
RNA: GGGAGUUCUACAGUCCGACGAUCUGGACCAGGGCUAGAAUGGGGAUUUCAGGUUUCUAUGAGCCUCCCCAUUACCCCUAAAGUAGAACAUUUUUUAAAUUGUGUUGCCACCACUUCUAAAAAUUUAGCAAUAUUAGAAUAGGACAACAGAGGAUUGAGCAUCA
B21: chr7:157269180:157269282:+|3pUTR|ENSG00000009335|unk|total|mutant (ssRNA)
RNA: B16 RNA with U28C, A29C, U62C, A63C, U83C, A84C, U97C, A98C
B22: chr18:2804133:2804242:+|3pUTR|ENSG00000101596|unk|FALSE|unique (ssRNA)
RNA: GGGAGUUCUACAGUCCGACGAUCGGUUAAAGAGAAAUGACUUUUUAGGAACUAGACUUGAACGUAUAAUUAAUAUGUGGAACUAGUUUGCUUUUAUAAUUCAUUGUAUCAAGAAGGAGUCAUGUUUUAAAUCCAAGGCAUUGACAACAGAGGAUUGAGCAUCA

What follows are binders tested against T1, UNK ZnF1-6 (called full-length) (assay: nsRBNS (natural sequence RNA bind-n-seq); RBNS binding buffer (assumed for nsRBNS): 25 mM Tris pH 7.5, 150 mM KCl, 3 mM MgCl2, 0.01% Triton X-100, 500 ug/ml BSA, 20 U/ml SUPERase-In, 4 C; UNK is unkempt and MSI1 is Musashi-1; names of the RNAs are library labels; protein concentration not given here; high values mean tight binding).

Row | Binder | binding signal [enrichment R]
1 | B1 | 0.555
2 | B2 | 0.678
3 | B3 | 1.86
4 | B4 | 6.24
5 | B5 | 15.5
6 | B6 | 3.69
7 | B7 | 1.12
8 | B8 | 2.66
9 | B9 | 0.633
10 | B10 | 0.605
11 | B11 | 0.291
12 | B12 | 11.6
13 | B13 | 1.68
14 | B14 | 0.698
15 | B15 | 15.9
16 | B16 | 19.7
17 | B17 | 9.94
18 | B18 | 6.33
19 | B19 | 0.924
20 | B20 | 13.9
21 | B21 | 0.843
22 | B22 | 0.789
